In the library only some 1.2% were active in any assay of this set; here they are far more common.
HttQ103 aggreg: qHTS Multiplex Assay to Identify Dual Action Probes in a Cell Model of Huntington: Aggregate Formation (GFP). PC12 HttQ103-GFP aggregates, Acumen cytometry, 40 h. Potency, µM (highest dose often 46.1 µM), without a hit: at the top dose activity change, negative = inhibition, usual class: inhibitors. 220,000 compounds, 1.1% hits. AID 1688, 2009; note: potency is the fitted concentration of half-maximal effect; % is set by controls: 0 for no effect and ±100 for the full control effect; nearly all actives have a fitted effect of over 60% in size
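Compounds (qHTS titration) were added to PC12 cells expressing an ecdysone-driven HTT exon 1 Q103–GFP fusion after induction with 100 nM tebufenozide. Aggregate formation was measured as GFP objects in cell lysates.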
ERK EGF block: qHTS Assay for Inhibitors of the ERK Signaling Pathway using a Homogeneous Screening Assay; Stimulation with EGF; HEK293-V1b, EGF-stimulated phospho-ERK AlphaScreen; Potency, µM (top dose mostly 11.5 µM), for inactives: top-dose activity change, negative = inhibition, most hits filed as inhibitors; 130,000 compounds, 0.41% hits;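 note: potency is the fitted concentration of half-maximal effect; plate controls were stimulated vehicle wells for no effect and unstimulated vehicle basal for full effect; nearly all actives have a fitted effect of over 55% in size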
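V1b-HEK293, 1% FBS o/n; cpd 30 min 37C; EGF 25 nM final, 5 min; lyse 10 min; AlphaScreen beads 5 h RT. Normalized DMSO basal vs EGF max; Hill AC50.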
GLA inh pH 4.5: qHTS Assay for Inhibitors of Human alpha-Galactosidase at pH 4.5; purified enzyme, 4-MU-alpha-Gal fluorescence, pH 4.5; activity change, negative = inhibition, % at 105 µM; 230,000 tested, under 10 active;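 note: 0% = full activity with enzyme and -100% = basal without enzyme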
Target sequence (P06280 whole entry, looked up): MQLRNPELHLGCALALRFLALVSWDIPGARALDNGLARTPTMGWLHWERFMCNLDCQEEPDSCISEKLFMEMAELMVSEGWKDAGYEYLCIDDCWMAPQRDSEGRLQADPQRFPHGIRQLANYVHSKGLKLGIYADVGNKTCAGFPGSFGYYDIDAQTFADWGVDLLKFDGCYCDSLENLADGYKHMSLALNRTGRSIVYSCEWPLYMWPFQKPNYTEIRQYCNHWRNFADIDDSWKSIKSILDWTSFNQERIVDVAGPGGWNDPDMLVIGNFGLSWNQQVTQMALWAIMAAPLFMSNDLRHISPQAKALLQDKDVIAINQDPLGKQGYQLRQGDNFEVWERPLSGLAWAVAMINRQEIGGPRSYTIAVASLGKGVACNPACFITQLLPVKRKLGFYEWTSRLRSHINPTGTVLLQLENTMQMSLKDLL
aGal spleen mod: qHTS Assay for Inhibitors and Activators of Human alpha-Galactosidase From Spleen Homogenate. Potency, µM (series often up to 80 µM), for inactives: at the highest dose activity change, negative = inhibition, actives largely listed as inhibitors. 240,000 compounds, 0.008% hits. human spleen homogenate, 4MU-alpha-Gal fluorescence, 40 min. Alpha-galactosidase A (Homo sapiens), P06280;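 note: potency is the fitted concentration of half-maximal effect; 0% = enzyme with vehicle and -100% = no enzyme basal signal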
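Spleen homogenate 1 ug + cpd (titration) + 4-MU-alpha-D-galactopyranoside 1 mM; 37C 40 min; 50 mM citrate/phosphate pH 5.0, 0.01% Tween-20; stop pH 10; fluorescence 365/440; AC50 via Hill.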
HTT cytoprotect: qHTS Multiplex Assay to Identify Dual Action Probes in a Cell Model of Huntington: Cytoprotection (ATP). AID 1471, 2008. Potency, µM (series often up to 56.4 µM), for inactives: cytoprotection (ATP increase), actives largely listed as activators. PC12 HTT-Q103 induced, cytoprotection, ATP luminescence, 40 h. 230,000 compounds, 0.14% hits; note: potency is the fitted concentration of half-maximal effect; % of control where 0% means no effect; nearly all actives have a fitted effect of over 45% in size
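Huntington model: PC12 line, ecdysone-inducible HTTQ103 exon1–GFP, tebufenozide 100 nM. Test articles in a dose series. Endpoint luminescence from cellular ATP.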
Starred values were filed as active, the others as inactive; [ ] = remark or other dose. Calls come from the whole dose curve; as a rule, active = well fitted curve in the direction sought with a large enough effect; inconclusive = small, poorly fitted or top-dose-only effect, or another doubt; inactive = no such curve, though single readings can be large; an effect the other way counts as inactive or inconclusive.

How did C/C(=N\N1C(=O)c2ccccc2NC1c1ccco1)c1ccccc1O (centres undefined) do in these assays?
HttQ103 aggreg: 7.1µM*; ERK EGF block: -14%; GLA inh pH 4.5: 3; aGal spleen mod: 1%; HTT cytoprotect: -184%

Results for O=C1C2=CC[C@H]3C(=O)N(C[C@@H]4CCCO4)C(=O)[C@@H]3[C@@H]2[C@H](O)[C@@H]2O[C@H]12 ?
aGal spleen mod: 1%[17.5 µM]; HTT cytoprotect: 1.4µM*

What do the screens show for `COc1ccc(NC(=O)c2sc(SC)nc2N)cc1`?
GLA inh pH 4.5: 3; aGal spleen mod: -1%; HTT cytoprotect: -26%[10 µM]

How did CCN(C(=O)CC(C)C)c1nnc(Cn2nnc3ccccc32)s1 do in these assays?
HttQ103 aggreg: -27%; ERK EGF block: 2%; GLA inh pH 4.5: 1; aGal spleen mod: -8%; HTT cytoprotect: 0.89µM*

Results for C=CCCC(=O)Nc1nc(C)c(-c2csc(Nc3ccccc3OC)n2)s1 ?
HttQ103 aggreg: 18µM*; GLA inh pH 4.5: -2; aGal spleen mod: 11%; HTT cytoprotect: -93%

Results for CCCCc1nc2c(c3c1C[C@H](C)OC3)CN(S(=O)(=O)CCCC)CC2 ?
GLA inh pH 4.5: -9; aGal spleen mod: 7%[17.5 µM]; HTT cytoprotect: 0%[10 µM]

How did CCCCN(C)C1=CC2=CC(=C(C#N)C#N)CCC2CC1 (centres undefined) do in these assays?
HttQ103 aggreg: 0.32µM*; ERK EGF block: -5%; GLA inh pH 4.5: -12; aGal spleen mod: 3%; HTT cytoprotect: 6%[10 µM]

How did COC(=O)C1=C(C)NC(C)=C(C(=O)OC)C1c1ccc(NC(C)=O)cc1 do in these assays?
HttQ103 aggreg: 3.2µM*; GLA inh pH 4.5: 1; aGal spleen mod: 3%; HTT cytoprotect: -24%[0.074 µM]

What do the screens show for `O=C(CN1CCOCC1)n1c2c(c3ccccc31)CCCC2`?
HttQ103 aggreg: -3%; ERK EGF block: 7%; GLA inh pH 4.5: 5; aGal spleen mod: 6%; HTT cytoprotect: 6%

Results for CN(C(=O)COC(=O)CNC(=O)c1ccccc1Cl)c1ccccc1 ?
HttQ103 aggreg: 16%; ERK EGF block: -8%; GLA inh pH 4.5: -4; aGal spleen mod: -3%; HTT cytoprotect: -26%

What do the screens show for `CCOc1ccc(/C=C/c2c([N+](=O)[O-])c(=O)n(C)c(=O)n2C)cc1`?
HttQ103 aggreg: -18%; ERK EGF block: -5%; GLA inh pH 4.5: 1; aGal spleen mod: -2%; HTT cytoprotect: 7.9µM*

How did COc1ccc(NC2=C(NCCO)C(=O)c3ccccc3C2=O)cc1 do in these assays?
HttQ103 aggreg: -1%; ERK EGF block: inconclusive; GLA inh pH 4.5: 7; aGal spleen mod: -9%; HTT cytoprotect: -15%[10 µM]

Results for O=C1c2cccc(O)c2C(=O)c2c(O)cccc21 ?
HttQ103 aggreg: inconclusive; ERK EGF block: inconclusive; GLA inh pH 4.5: -6; aGal spleen mod: -6%; HTT cytoprotect: -20%

How did c1ccc(COC[C@@H]2CO2)cc1 do in these assays?
aGal spleen mod: 10%

Results for CC(C)C[C@H](NC(=O)[C@H](Cc1ccccc1)NC(=O)CNC(=O)CNC(=O)[C@@H](N)Cc1ccc(O)cc1)C(=O)N[C@@H](CCCN=C(N)N)C(=O)N[C@@H](CCCN=C(N)N)C(=O)N[C@@H](CCC(N)=O)C(=O)N[C@@H](Cc1ccccc1)C(=O)N[C@@H](CCCCN)C(=O)N[C@H](C(=O)N[C@H](C(=O)N[C@H](C(=O)O)[C@@H](C)O)C(C)C)C(C)C ?
aGal spleen mod: -23%; HTT cytoprotect: -34%

Results for NS(=O)(=O)c1cccc(NC(=O)CSc2ncnc3ccccc23)c1 ?
HttQ103 aggreg: -2%[9.22 µM]; ERK EGF block: -8%[57.5 µM]; GLA inh pH 4.5: -2; aGal spleen mod: 0%; HTT cytoprotect: 1%[10 µM]

What do the screens show for `CC1(C)OC2OC(C(=O)N/N=C/c3cc(Br)ccc3O)C3OC(C)(C)OC3C2O1` (centres undefined)?
HttQ103 aggreg: 10µM*; ERK EGF block: -4%; GLA inh pH 4.5: -21; aGal spleen mod: -15%; HTT cytoprotect: 16%[10 µM]

Results for Cc1nn(-c2ccc([N+](=O)[O-])cc2)c2c1C(c1cccc(Br)c1)N1C(=N2)C(=O)Nc2ccccc21 (centres undefined) ?
HttQ103 aggreg: -4%; ERK EGF block: 6%; GLA inh pH 4.5: -2; aGal spleen mod: -7%; HTT cytoprotect: 1%[10 µM]

How did CC(=O)NCCNc1ncnc2ccc(-c3ccccc3C(F)(F)F)cc12 do in these assays?
aGal spleen mod: 4%; HTT cytoprotect: -31%

How did O=C(CSc1nnc(-c2ccco2)n1Cc1ccccc1)OC1CCCCC1 do in these assays?
HttQ103 aggreg: 32µM*; GLA inh pH 4.5: 0; aGal spleen mod: -9%; HTT cytoprotect: 13%

Results for Cc1ccccc1-c1nccc(NCc2cccs2)n1 ?
aGal spleen mod: -5%; HTT cytoprotect: -293%

Results for COC(=O)c1cccc2c1-c1ccccc1/C2=N/O ?
HttQ103 aggreg: 10µM*; GLA inh pH 4.5: -6; aGal spleen mod: 0%; HTT cytoprotect: 22%

What do the screens show for `O=[N+]([O-])c1ccc(Nc2nc3ccccc3s2)cc1`?
HTT cytoprotect: -2%[10 µM]

How did COc1ccc(-n2c(-c3ccc(Br)cc3)c[n+]3c2CCc2ccccc2-3)cc1 do in these assays?
HttQ103 aggreg: 13µM*; ERK EGF block: -5%; GLA inh pH 4.5: 0; aGal spleen mod: -18%; HTT cytoprotect: -13%[10 µM]

How did CCCCCc1ccc(OCCC[n+]2ccccc2)c(CCCCC)c1 do in these assays?
HttQ103 aggreg: 3.2µM*; ERK EGF block: inconclusive; GLA inh pH 4.5: -4; aGal spleen mod: 14%; HTT cytoprotect: -96%[10 µM]

Results for CC1=C(C(=O)O)N2C(=O)[C@@H](NC(=O)[C@@H](N)C3=CCC=CC3)[C@@H]2SC1 ?
HTT cytoprotect: 5%[1.9 µM]

How did CCCNC1=C(N(C(C)=O)c2cccc(F)c2)C(=O)c2ccccc2C1=O do in these assays?
HttQ103 aggreg: 11µM*; ERK EGF block: -5%; GLA inh pH 4.5: 1; aGal spleen mod: -11%; HTT cytoprotect: -76%[10 µM]

How did NC(=O)c1c(-c2ccc(Cl)cc2Cl)csc1NC(=O)Cc1ccccc1 do in these assays?
HttQ103 aggreg: 11µM*; ERK EGF block: -3%; GLA inh pH 4.5: -14; aGal spleen mod: 5%; HTT cytoprotect: 0%[10 µM]

Results for CC1(C)Cc2c(C#N)c(N3CCN(C(=O)c4ccccc4)CC3)nc(Cc3ccccc3)c2CO1 ?
HttQ103 aggreg: 22µM*; GLA inh pH 4.5: 1; aGal spleen mod: -3%; HTT cytoprotect: -23%

Results for CC(=O)N1CCC[C@@]2(CCN(C(=O)Nc3cccc(C#N)c3)C2)C1 ?
ERK EGF block: -3%; aGal spleen mod: -4%; HTT cytoprotect: -5%

Results for Cc1ccc(C(=O)Nc2nc(=O)n(C(=O)c3ccccc3C)s2)cc1 ?
GLA inh pH 4.5: 1; aGal spleen mod: -21%; HTT cytoprotect: 18µM*
